KB-V1 MDR tox – KB-V1 MDR subline cytotoxicity; 400,000 compounds, 3.4% hits; KB-V1 MDR cells viability, CellTiter-Glo, 72 h; AID 1347076; Potency, µM (titrated, usually from 46.1 µM), hits mostly cytotoxic; further: nearly all actives have a fitted effect of over 60% in size
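Drug-selected KB-V1 cells, grown in DMEM lacking phenol red with 10% FBS, receive compound titrations; after three days at 37 degrees C, surviving cell ATP is quantified by CellTiter-Glo luminescence and responses normalized and curve-fitted.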
DT40 TDP1 no CPT – qHTS for Inhibitors of human tyrosyl-DNA phosphodiesterase 1 (TDP1): qHTS in cells in absence of CPT. DT40 Tdp1-/- hTDP1 cells, no CPT, ATP luminescence, 48 h. Potency, µM (top dose mostly 46.2 µM), inactives show at the highest dose activity change, negative = growth inhibition, most hits filed as inhibitors. 420,000 compounds, 15% hits. AID 686978, 2013; further: nearly all actives have a fitted effect of over 55% in size
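Growth of hTDP1-complemented DT40 Tdp1-knockout cells is measured by ATP luminescence after at least 48 hr compound exposure at 37 °C, with DMSO substituting for the 20 nM CPT used in the parallel screen.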
DT40 TDP1 CPT – growth inhibition of DT40 Tdp1-/-;hTDP1 cells with camptothecin (screen for TDP1 inhibitors); chicken DT40 Tdp1-/-;hTDP1 cells + 20 nM CPT, ATP luminescence, 48 h; 420,000 compounds, 12% hits; Potency, µM (doses to about 46.2 µM), inactives show at the highest dose activity change, negative = growth inhibition, actives largely listed as inhibitors; AID 686979; further: nearly all actives have a fitted effect of over 55% in size
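Chicken DT40 Tdp1-/- cells stably complemented with human TDP1 were seeded at 400 cells/well in medium containing 20 nM camptothecin, exposed to pin-transferred compounds, and grown at 37 °C for at least 48 hr. Viability was read as ATP luminescence.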
HT1080-NT tox – kills 2HG-producing HT-1080-NT fibrosarcoma cells; 360,000 compounds, 1.6% hits; Potency, µM (series often up to 46.1 µM), for inactives: top-dose activity, negative = less viability, most hits filed as cytotoxic; HT-1080-NT fibrosarcoma viability, CellTiter-Glo ATP luminescence, 48 h;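 further: NT is the 2HG producing partner of a matched IDH1 knockdown line; 0% = DMSO-treated cells and -100% = media-only wells without cells; nearly all actives have a fitted effect of over 55% in size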
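Compounds were tested in concentration-response format on HT-1080-NT cells for 48 hours at 37 degrees C. Cell viability came from CellTiter-Glo luminescence; curves were classified by r2, response magnitude and activity.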
HT1080 IDH1KD tx – kills HT-1080 cells with IDH1 knockdown; 360,000 compounds, 2% hits; Potency, µM (series often up to 46.1 µM), for the others: at the highest dose activity, negative = toxicity, most hits filed as cytotoxic; HT-1080 IDH1 knockdown viability, ATP luminescence, 48 h; AID 686971;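 further: 0% = DMSO wells and -100% = cell-free medium wells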
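Knockdown cells (IDH1KD HT-1080) received compounds 2 h after plating at 750 cells/well and were kept 48 h at 37 °C in 5% FBS RPMI. A CellTiter-Glo luminescence read gave % activity for curve fitting.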
KB-3-1 tox – kills parental KB-3-1 adenocarcinoma cells | KB-3-1 viability, CellTiter-Glo ATP luminescence, 72 h | Potency, µM (top dose mostly 46.1 µM), actives largely listed as cytotoxic | 400,000 compounds, 1.4% hits | AID 1347075; further: nearly all actives have a fitted effect of over 60% in size
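Parental KB-3-1 viability, qHTS format: 72 h compound exposure, 37 °C; CellTiter-Glo; media-only wells and DMSO plates as controls; concentration-effect fits on corrected data.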
Starred values were filed as active, the others as inactive; i = inactive; ? = inconclusive; · = not tested or not shown; [ ] = another dose, or the depositor's remark. Sampled rows, rich in hits. Any-hit rate of the full collection: about 19%. The call rests on the fitted dose curve; in most records, active means well fitted curve in the direction sought with a large enough effect; inconclusive means small, poorly fitted or top-dose-only effect, or another doubt; inactive means no such curve, though single readings can be large; an effect the other way counts as inactive or inconclusive. Unless noted, on the % scale 0 is the no-effect control and ±100 the full control effect; potency means the concentration at half of the fitted maximal effect.

SMILES	KB-V1 MDR tox	DT40 TDP1 no CPT	DT40 TDP1 CPT	HT1080-NT tox	HT1080 IDH1KD tx	KB-3-1 tox
Cn1cnc2c(=O)oc3ccc(S(=O)(=O)N4CCN(c5cccc(Cl)c5)CC4)cc3c21	i	-3.9%	-5.7%	·	·	i
CC(=O)NC1CC(=O)N(c2ccc3c(c2)OCCO3)C1 (configuration not stated)	·	-11.0%	-0.8%	·	·	·
Cc1ccc2oc(C(=O)Nc3c(C(=O)Nc4ccccc4)oc4ccccc34)cc(=O)c2c1	i	-8.4%	-20.0%	·	·	i
Cc1ccc(Cn2c(-n3nc(C)cc3C)nc3c2c(=O)[nH]c(=O)n3C)cc1	i	-22.7%	?	8.2%	4.7%	i
O=S(=O)(NNc1cccc(Cl)n1)c1ccc(Cl)cc1	?	-1.6%	-22.7%	-9.2%	-11.3%	i
COc1ccc(OC)c(NC(=O)c2cc3c(Cl)nc4ccccc4c3s2)c1	i	?	?	-6.5%	-5.8%	i
CC(=O)Nc1ccc(S(=O)(=O)N2c3ccc(F)cc3CCC2C)cc1 (configuration not stated)	i	5.8µM*	7.31µM*	?	20.6µM*	9.2µM*
CCCNC(=S)N1CCC(C(=O)c2ccc(OC)cc2)CC1	?	20.6µM*	-26.9%	6.4%	-3.1%	i
COc1ccccc1N1CCN(S(=O)(=O)c2c(C)sc3ncn(CC(=O)Nc4ccc(C(C)C)cc4)c(=O)c23)CC1	?	?	?	·	·	i
COCC(=O)N1CCC[C@@]2(CCN(c3ncccn3)C2)C1	·	-0.9%	1.9%	·	·	·
CC(=O)c1sc2c(c1N)c(=O)[nH]c(=O)n2-c1ccccc1	?	?	-2.0%	12.2%	9.0%	i
O=C(Cc1ccc(F)cc1)N1CCC(CC2CC(c3cccc(Br)c3)=NO2)(C(=O)NCC2CCCCC2)CC1 (configuration not stated)	i	?	?	-5.7%	0.0%	i
O=C(COc1ccc(Cl)cc1Cl)N(Cc1ccco1)C1CCS(=O)(=O)C1 (configuration not stated)	i	-15.6%	-23.4%	-0.4%	5.0%[9.24 µM]	i
O=C(O)c1ccc(N=c2oc3cc(O)ccc3cc2C(=O)NCc2ccccc2)cc1	i	-17.4%	2.2%	-12.8%	0.8%	i
O=C(NCCc1ccncc1)c1cnn(-c2ncc3c(n2)-c2ccccc2CCC3)c1C1CC1	·	?	12.1%[9.04 µM]	·	·	·
CCOC(=O)c1c(NC(=O)CSc2nnnn2-c2ccccc2)sc2c1CC(C)(C)NC2(C)C	i	?	16.4µM*	?	23.1µM*	i
Clc1ccc(C2=NNC(=NCc3ccc4c(c3)OCO4)SC2)cc1	20.6µM*	5.8µM*	10.3µM*	-1.9%	10.4%	?
Cc1cc(C)nc(/N=C(\N)Nc2ccc(S(N)(=O)=O)cc2)n1	i	?	-29.6%	-13.3%	-0.9%	i
O=C(NCc1ccc(F)cc1)C1CCN(S(=O)(=O)N2CCCC2)CC1	i	16.4µM*	?	0.1%	5.3%	i
C=CC[C@@H](CC(=O)N(CCO)Cc1ccccc1)C(=O)N[C@H](COC(=O)[C@@H](CC=C)Cc1ccc(F)cc1)C(C)(C)C	i	13µM*	20.6µM*	?	?	?
Cc1cccc(OCC(=O)N(Cc2cccc(Cl)c2)Cc2ccco2)c1C	·	-82.3%	6.51µM*	·	·	·
CCCCC1(C)Cc2ccccc2C(=S)N1 (configuration not stated)	?	?	23.1µM*	-2.6%	1.1%	i
Cc1ccc(S(=O)(=O)N2CCCC2C(=O)Nc2ccc(Br)cc2)cc1 (configuration not stated)	·	14.6µM*	?	·	·	·
Cc1ccc(C)c(CN2CCC(CNC(=O)Nc3ccc(F)c(Cl)c3)CC2)c1	i	?	29.1µM*	25.9µM*	18.4µM*	?
S=c1[nH]nc(CCc2ccccc2)n1Cc1ccccc1	i	?	-29.7%	6.3%	6.7%	i
SMILES	KB-V1 MDR tox	DT40 TDP1 no CPT	DT40 TDP1 CPT	HT1080-NT tox	HT1080 IDH1KD tx	KB-3-1 tox
Cc1cc(=O)[nH]c(NCc2ccccc2)n1	i	15.5%	-9.2%	1.0%	7.2%	i
COc1cccc(NC(=O)C2CCC(CNS(=O)(=O)c3ccc4c(c3)CC(C)N4C(C)=O)CC2)c1 (configuration not stated)	i	18.4µM*	23.1µM*	-11.1%	-20.9%	i
COC(=O)C(=NNc1c(C)n(C)n(-c2ccccc2)c1=O)C(=O)OC	i	-16.9%	-0.2%	?	29.8%	i
C=CC[C@@H](CC(=O)N(CCO)Cc1ccccc1)C(=O)N[C@H](COC(=O)[C@@H](CC=C)Cc1ccc(F)cc1)c1ccccc1	?	13µM*	14.6µM*	-26.2%	-22.2%	?
CCOC(=O)c1ccc(NC(=O)CCc2nc(-c3cccc(C)c3)no2)cc1	20.6µM*	16.4µM*	?	-13.2%	-20.5%	?
CN(C)S(=O)(=O)c1ccc(NC(=O)c2cc3ccccc3o2)cc1	20.6µM*	?	-23.1%	-15.8%	0.9%	i
CC1CCN(S(=O)(=O)c2ccc(NC(=O)CN3CCCC3)cc2)CC1	i	-29.1%	-4.0%	-3.9%	-1.4%	i
Brc1ccc(-c2c[n+]3c(n2-c2ccccc2)SCC3)cc1	i	5.8µM*	5.8µM*	-17.5%	?	?
COc1cc(-c2noc(-c3ccc(N4CCN(C)CC4)c([N+](=O)[O-])c3)n2)cc(OC)c1OC	i	3.26µM*	3.26µM*	·	·	i
COc1cccc(C2=NOC(C(=O)Nc3ccc4c(c3)OCO4)C2)c1OC (configuration not stated)	i	?	-26.5%	-1.0%	1.4%	i
CCc1ccc(S(=O)(=O)c2nnn3c2nc(NC2CCCCCC2)c2sccc23)cc1	i	16.4µM*	?	·	·	i
COc1ccc(C(=O)N=c2sc3ccccc3n2C)cc1OC	i	14.6µM*	?	12.8%	11.6%	i
Cc1ccc2nc(-c3ccsc3)c(Nc3ccccc3C)n2c1	i	7.31µM*	6.51µM*	·	·	i
Cc1ccccc1CN1C(=O)c2ccccc2C1c1nnnn1-c1ccc2c(c1)OCCO2 (configuration not stated)	5.8µM*	4.11µM*	5.17µM*	3.66µM*	3.26µM*	2.91µM*
O=C(CCC1CCN(C(=O)C2CC=CCC2)CC1)Nc1ccccc1 (configuration not stated)	16.4µM*	20.6µM*	?	-0.6%	-2.0%	i
Cc1cccc(/C=C2\Sc3ccc(C(=O)NCC4CCCO4)cc3N(C)C2=O)c1 (configuration not stated)	i	?	12.5%	-2.1%	-3.7%	i

Compound activity deposited in PubChem BioAssay by National Center for Advancing Translational Sciences (NCATS).
